Assay [1] concerns DLD1. The assay is described as follows: cell viability (CellTiter-Glo) relative to plate median (fraction of plate median); higher = more viable cells. The following applies: 5 µM; treatment time 24 h; reporter: 7TFP. The method in brief: (§1)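 Normalisation used webcellHTS2 in additive mode without log transformation, scaling each well's luminescence to the plate median. The luminescence was firefly luciferase or CellTiterGlo, read on a Tecan F500 from parallel plates of colorectal cancer cells stably transduced with lentiviral TCF/Wnt firefly luciferase reporters. Those cells had been given library compounds at a final 5 µM for 24 h, and two independent replicates were averaged.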
(Cellular ATP, detected with luciferase, serves as a proxy for viable cell number.)

In another assay the test system is HCT116. The assay is described as above. The settings on record: 5 µM; treatment time 24 h; reporter: TCF4/Wnt. The method in brief: as §1
The subject of assay [2] is SW480. The assay is described as above. The settings on record: 5 µM; treatment time 24 h; reporter: 7TFP. The method in brief: as §1
The test system of assay [3] is DLD1. The assay is described as follows: TCF/Wnt firefly luciferase reporter signal relative to plate median (fraction of plate median); higher = higher Wnt reporter signal. The following applies: 5 µM; treatment time 24 h; reporter: 7TFP. The procedure, abridged:
as §1
(In general: A reporter such as luciferase makes a cellular process visible.)

Assay [4] has as its system SW480. The description is as above. The settings on record: 5 µM; treatment time 24 h; reporter: 7TFP. The procedure, abridged: as §1

± gives the standard deviation of the averaged measurements.

`C[C@H]1CCC/C=C/C(=O)c2c(O)cc(O)cc2CC(=O)O1` [Dehydro-Curvularin]: the results for the cell viability with DLD1 [1], with HCT116 and in the assay on SW480 [2] were 0.9905 ± 0.005, 1.08 ± 0.014 and 1.02 ± 0.03, respectively. Moreover, the “TCF/Wnt firefly luciferase reporter signal” value in the assay on DLD1 [3] is 1.095 ± 0.0071; in the assay with SW480 [4], 1 ± 0.07.

Take `C[C@H]1[C@H]2CC[C@H]3[C@@H]4CC=C5C[C@@H](N(C)C)CC[C@]5(C)[C@H]4CC[C@]23CN1C`: the cell viability with DLD1 [1] amounted to 0.896 ± 0.0042; with HCT116, 0.783 ± 0.14; in the assay with SW480 [2], 0.984 ± 0.021. The results for the “TCF/Wnt firefly luciferase reporter signal” value in the assay on DLD1 [3] and in the assay on SW480 [4] were 0.9855 ± 0.00071 and 1.05, respectively.

With `C[C@H](CCC(=O)O)[C@H]1CC[C@H]2[C@@H]3CC[C@@H]4CCCC[C@]4(C)[C@H]3CC[C@]12C`, the cell viability with DLD1 [1] amounted to 0.984 ± 0.016; in the assay with HCT116, 1.06 ± 0.035; in the assay with SW480 [2] it was 1.06 ± 0.09. Also, the figures for the “TCF/Wnt firefly luciferase reporter signal” value in the assay with DLD1 [3] and in the assay with SW480 [4] were 0.905 ± 0.044 and 1.03 ± 0.059, respectively.

As for `CC(C)C[C@H]1NC(=O)[C@@H](NC(=O)c2ncccc2O)[C@@H](C)OC(=O)[C@H](c2ccccc2)N(C)C(=O)[C@H](C)NC(=O)[C@H]([C@@H](C)C(C)C)N(C)C(=O)CN(C)C(=O)[C@H]2C[C@@H](O)CN2C1=O` [Viridogrisein], the cell viability with DLD1 [1] stood at 1.04 ± 0.11; in the assay on HCT116, 0.954 ± 0.066; with SW480 [2] it was 0.971 ± 0.11. Besides, the “TCF/Wnt firefly luciferase reporter signal” value in the assay with DLD1 [3] was determined as 1.12 ± 0.021; in the assay on SW480 [4], 0.999 ± 0.073.

With `CC(C)C[C@@H]1NC(=O)CNC1=O` [Cyclo(leucylglycyl)], the cell viability in the assay on DLD1 [1] turned out to be 0.991 ± 0.042; in the assay with HCT116 it was 1.05 ± 0.057; in the assay on SW480 [2], 0.949 ± 0.072. In addition, the “TCF/Wnt firefly luciferase reporter signal” value came out at 0.956 ± 0.028 in the assay on DLD1 [3] and 0.935 ± 0.044 in the assay on SW480 [4].

On to `C=C1CC[C@@H]2[C@](C)(CO)[C@H](O)CC[C@@]2(C)[C@@H]1C/C=C1/C(=O)OC[C@H]1O`, for which the cell viability in the assay on DLD1 [1] came out at 1.03 ± 0.021; with HCT116, 0.963 ± 0.052; in the assay on SW480 [2], 1.02 ± 0.014. The figures for the “TCF/Wnt firefly luciferase reporter signal” value in the assay on DLD1 [3] and in the assay with SW480 [4] were 1.06 ± 0.042 and 0.987 ± 0.033, respectively.

As to `NC12CC3CC(CC(C3)C1)C2`, the values for the cell viability with DLD1 [1], in the assay with HCT116 and in the assay on SW480 [2] were 0.979 ± 0.028, 0.944 ± 0.058 and 1.04 ± 0.021, respectively. Moreover, the “TCF/Wnt firefly luciferase reporter signal” value was found to be 0.908 ± 0.34 in the assay with DLD1 [3] and 1.025 ± 0.0071 in the assay with SW480 [4].

For `O=C(O)c1cn(-c2ccc(F)cc2)c2cc(N3CCNCC3)c(F)cc2c1=O`, the cell viability in the assay with DLD1 [1] was 0.906 ± 0.012; with HCT116, 0.949 ± 0.029; in the assay on SW480 [2], 0.998 ± 0.046. Moreover, the “TCF/Wnt firefly luciferase reporter signal” value with DLD1 [3] was 1.08 ± 0.11; in the assay on SW480 [4] it was 1.06 ± 0.1.

On to `CCC(=O)O[C@]1(C(=O)CCl)[C@@H](C)C[C@H]2[C@@H]3CCC4=CC(=O)C=C[C@]4(C)[C@@]3(F)[C@@H](O)C[C@@]21C`, for which the values for the cell viability with DLD1 [1], in the assay on HCT116 and in the assay with SW480 [2] were 1.03 ± 0.035, 0.9775 ± 0.0078 and 1.01 ± 0.035, respectively. Also, the entries for the “TCF/Wnt firefly luciferase reporter signal” value in the assay on DLD1 [3] and in the assay with SW480 [4] were 0.896 ± 0.27 and 0.893 ± 0.027, respectively.

Take `Fc1ccc([C@@H]2CCNC[C@H]2COc2ccc3c(c2)OCO3)cc1`: the results for the cell viability in the assay with DLD1 [1], in the assay on HCT116 and in the assay with SW480 [2] were 0.977 ± 0.021, 1.02 ± 0.12 and 1.02 ± 0.021, respectively. In addition, the “TCF/Wnt firefly luciferase reporter signal” value in the assay on DLD1 [3] was determined as 1.1 ± 0.085; in the assay on SW480 [4] it was 1.13 ± 0.042.

For `CC12CCC(CC1)C(C)(C)O2`, the cell viability in the assay with DLD1 [1] was determined as 0.996 ± 0.049; in the assay with HCT116, 1.055 ± 0.0071; with SW480 [2], 0.934 ± 0.019. The “TCF/Wnt firefly luciferase reporter signal” value in the assay with DLD1 [3] was 1.21 ± 0.18; in the assay with SW480 [4], 1.11 ± 0.099.

For the compound `NS(=O)(=O)c1cc(C2(O)NC(=O)c3ccccc32)ccc1Cl` (stereo not given), the cell viability came to 1.02 ± 0.067 in the assay on DLD1 [1], 1.02 ± 0.036 in the assay on HCT116 and 0.986 ± 0.1 with SW480 [2]. For the same compound, the figures for the “TCF/Wnt firefly luciferase reporter signal” value with DLD1 [3] and in the assay with SW480 [4] were 0.958 ± 0.13 and 0.981 ± 0.025, respectively.

Consider `Cc1ncc(C[n+]2csc(CCO)c2C)c(N)n1`, for which the cell viability in the assay on DLD1 [1] was determined as 0.981 ± 0.041; in the assay on HCT116, 0.978 ± 0.088; in the assay with SW480 [2], 1.005 ± 0.0071. For the same compound, the “TCF/Wnt firefly luciferase reporter signal” value worked out at 0.926 ± 0.011 with DLD1 [3] and 0.946 ± 0.02 in the assay with SW480 [4].

Take `CC(C)C[C@@H](NC(=O)[C@H](C)NC(=O)CNC(=O)[C@@H](NC=O)C(C)C)C(=O)N[C@@H](C)C(=O)N[C@@H](C(=O)N[C@H](C(=O)N[C@H](C(=O)N[C@@H](Cc1c[nH]c2ccccc12)C(=O)N[C@H](CC(C)C)C(=O)N[C@@H](Cc1c[nH]c2ccccc12)C(=O)N[C@H](CC(C)C)C(=O)N[C@@H](Cc1c[nH]c2ccccc12)C(=O)N[C@H](CC(C)C)C(=O)N[C@@H](Cc1c[nH]c2ccccc12)C(=O)NCCO)C(C)C)C(C)C)C(C)C`: the cell viability with DLD1 [1] amounted to 0.939 ± 0.13; in the assay on HCT116, 0.903 ± 0.061; with SW480 [2] it was 0.613 ± 0.072. Moreover, the “TCF/Wnt firefly luciferase reporter signal” value with DLD1 [3] turned out to be 0.885 ± 0.043; in the assay with SW480 [4], 0.488 ± 0.077.
